Screen size: about 340,000 compounds; about 1,000 (0.29%) were called active. No stated cut-off is given here; in the data, inconclusive means inhibition above about 29% without an active follow-up result; inactive means below that. The list is a sample of the results. Results with a measured potency or affinity are listed apart.
Biological target: Genome polyprotein (Dengue virus type 2 (strain 16681-PDK53)) (UniProt P29991)
Experiment: Dengue-2 NS5 methyltransferase inhibitors, primary screen, biochemical, confirmation dose response (AID 588689)
Conditions: Dengue-2 NS5 methyltransferase capping enzyme assay, at 25 µM, stronger effect = higher value
[1] = measured here: pilot screen replicate inhibition

Sequence of Genome polyprotein (Dengue virus type 2 (strain 16681-PDK53)) (P29991 whole entry, looked up): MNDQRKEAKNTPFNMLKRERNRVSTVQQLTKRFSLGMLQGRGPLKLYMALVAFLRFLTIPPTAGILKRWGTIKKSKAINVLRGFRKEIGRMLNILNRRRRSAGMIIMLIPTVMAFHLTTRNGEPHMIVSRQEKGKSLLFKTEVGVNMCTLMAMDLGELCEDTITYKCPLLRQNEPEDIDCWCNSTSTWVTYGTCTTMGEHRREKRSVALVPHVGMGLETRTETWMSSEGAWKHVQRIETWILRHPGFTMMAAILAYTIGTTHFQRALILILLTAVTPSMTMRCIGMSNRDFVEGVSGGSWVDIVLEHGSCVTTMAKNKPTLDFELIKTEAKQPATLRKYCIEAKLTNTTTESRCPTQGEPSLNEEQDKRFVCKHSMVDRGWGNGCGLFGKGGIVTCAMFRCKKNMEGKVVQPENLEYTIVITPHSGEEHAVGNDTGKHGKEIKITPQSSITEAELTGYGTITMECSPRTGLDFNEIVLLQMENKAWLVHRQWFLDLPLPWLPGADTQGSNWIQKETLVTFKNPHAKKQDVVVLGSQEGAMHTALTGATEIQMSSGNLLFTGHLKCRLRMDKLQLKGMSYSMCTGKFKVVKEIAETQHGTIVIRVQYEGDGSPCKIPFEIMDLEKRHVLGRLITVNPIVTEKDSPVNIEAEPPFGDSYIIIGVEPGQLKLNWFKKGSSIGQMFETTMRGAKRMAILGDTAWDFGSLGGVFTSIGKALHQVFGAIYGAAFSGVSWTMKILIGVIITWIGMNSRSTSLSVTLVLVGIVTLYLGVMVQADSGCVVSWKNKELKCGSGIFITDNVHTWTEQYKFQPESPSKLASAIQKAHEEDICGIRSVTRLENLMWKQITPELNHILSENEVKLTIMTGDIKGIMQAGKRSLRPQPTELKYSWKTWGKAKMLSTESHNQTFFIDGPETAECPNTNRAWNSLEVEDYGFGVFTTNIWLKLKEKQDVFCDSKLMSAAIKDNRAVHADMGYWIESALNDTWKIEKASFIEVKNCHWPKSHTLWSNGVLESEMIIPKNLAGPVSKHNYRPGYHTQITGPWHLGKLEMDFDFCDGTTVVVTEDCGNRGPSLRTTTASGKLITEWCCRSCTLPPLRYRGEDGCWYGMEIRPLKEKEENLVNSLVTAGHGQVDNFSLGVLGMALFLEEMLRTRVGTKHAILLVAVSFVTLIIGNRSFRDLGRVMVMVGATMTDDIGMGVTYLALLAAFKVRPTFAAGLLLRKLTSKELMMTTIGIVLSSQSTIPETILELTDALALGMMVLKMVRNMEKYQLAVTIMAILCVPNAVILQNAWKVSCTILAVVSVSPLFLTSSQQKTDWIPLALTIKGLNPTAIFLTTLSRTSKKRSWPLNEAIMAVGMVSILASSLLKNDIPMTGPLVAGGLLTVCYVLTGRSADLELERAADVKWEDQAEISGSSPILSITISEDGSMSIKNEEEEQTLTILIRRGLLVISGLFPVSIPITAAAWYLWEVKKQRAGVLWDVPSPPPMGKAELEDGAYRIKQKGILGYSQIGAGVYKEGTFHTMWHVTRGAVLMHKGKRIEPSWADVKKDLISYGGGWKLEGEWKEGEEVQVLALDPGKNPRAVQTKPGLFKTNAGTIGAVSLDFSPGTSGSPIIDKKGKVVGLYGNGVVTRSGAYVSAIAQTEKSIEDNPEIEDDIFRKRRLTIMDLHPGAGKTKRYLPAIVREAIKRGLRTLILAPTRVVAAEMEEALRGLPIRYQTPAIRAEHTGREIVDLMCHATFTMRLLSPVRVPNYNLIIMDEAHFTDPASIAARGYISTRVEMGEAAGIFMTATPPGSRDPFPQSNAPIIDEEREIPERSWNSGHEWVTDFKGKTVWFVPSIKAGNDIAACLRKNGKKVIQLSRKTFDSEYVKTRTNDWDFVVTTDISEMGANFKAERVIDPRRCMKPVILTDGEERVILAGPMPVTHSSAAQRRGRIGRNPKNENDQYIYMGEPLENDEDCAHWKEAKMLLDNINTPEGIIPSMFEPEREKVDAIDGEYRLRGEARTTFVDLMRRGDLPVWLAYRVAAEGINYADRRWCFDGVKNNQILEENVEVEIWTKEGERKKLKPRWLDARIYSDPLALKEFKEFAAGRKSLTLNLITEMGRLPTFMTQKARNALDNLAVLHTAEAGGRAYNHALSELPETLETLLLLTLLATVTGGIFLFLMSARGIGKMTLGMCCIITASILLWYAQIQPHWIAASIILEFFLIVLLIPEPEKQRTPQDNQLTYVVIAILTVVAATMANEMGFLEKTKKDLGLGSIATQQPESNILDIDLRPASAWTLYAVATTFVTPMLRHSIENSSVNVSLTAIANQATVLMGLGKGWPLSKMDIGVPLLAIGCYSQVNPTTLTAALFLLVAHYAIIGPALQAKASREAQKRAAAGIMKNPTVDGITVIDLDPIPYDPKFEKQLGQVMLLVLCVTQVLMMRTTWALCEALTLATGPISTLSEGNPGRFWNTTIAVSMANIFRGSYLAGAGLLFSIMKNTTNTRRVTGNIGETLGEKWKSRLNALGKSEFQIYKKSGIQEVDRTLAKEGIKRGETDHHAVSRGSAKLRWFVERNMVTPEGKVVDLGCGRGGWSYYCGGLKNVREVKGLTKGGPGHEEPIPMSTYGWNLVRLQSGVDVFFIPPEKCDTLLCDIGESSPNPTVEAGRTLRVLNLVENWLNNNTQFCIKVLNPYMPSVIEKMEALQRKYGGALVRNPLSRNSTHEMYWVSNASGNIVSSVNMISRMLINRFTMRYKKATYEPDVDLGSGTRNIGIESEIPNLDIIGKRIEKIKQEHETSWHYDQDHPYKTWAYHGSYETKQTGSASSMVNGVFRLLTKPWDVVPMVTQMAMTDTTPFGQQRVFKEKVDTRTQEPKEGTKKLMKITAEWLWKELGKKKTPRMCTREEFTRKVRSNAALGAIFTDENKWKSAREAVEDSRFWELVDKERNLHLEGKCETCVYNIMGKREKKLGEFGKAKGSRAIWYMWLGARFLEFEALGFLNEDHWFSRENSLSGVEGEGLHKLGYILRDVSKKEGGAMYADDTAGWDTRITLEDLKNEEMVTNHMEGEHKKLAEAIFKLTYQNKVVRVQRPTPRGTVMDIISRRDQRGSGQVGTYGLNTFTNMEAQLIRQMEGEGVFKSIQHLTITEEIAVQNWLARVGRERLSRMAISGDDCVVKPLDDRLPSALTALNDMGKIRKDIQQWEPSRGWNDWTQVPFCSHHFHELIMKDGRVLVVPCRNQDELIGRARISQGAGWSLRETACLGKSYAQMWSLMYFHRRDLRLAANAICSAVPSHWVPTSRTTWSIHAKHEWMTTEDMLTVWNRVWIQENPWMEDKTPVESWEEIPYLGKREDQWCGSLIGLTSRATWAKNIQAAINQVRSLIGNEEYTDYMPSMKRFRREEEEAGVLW

`CC(C)(CNC(=O)c1cc(Cl)c(O)c(Cl)c1)N1CCCCC1` was tested, and the inhibition was 3.57% (inactive).
In the case of `CCC1=NN2C(=N)/C(=C/c3ccc(OS(=O)(=O)c4ccccc4)c(OC)c3)C(=O)N=C2S1`, the inhibition is reported as 4.04% (inactive).
`N=C1/C(=C\c2ccc(OC(=O)c3ccc(F)cc3)cc2)C(=O)N=C2SC(N3CCCC3)=NN12` was tested, and the inhibition was -2.77% (inactive).
With `CCC1=NN2C(=N)/C(=C\c3ccc(OCCOc4ccc(NC(C)=O)cc4)c(OC)c3)C(=O)N=C2S1` the inhibition was 4.57% (inactive).
In the case of `N=C1/C(=C\c2ccc(OC(=O)c3ccccc3)cc2)C(=O)N=C2SC(N3CCOCC3)=NN12`, the inhibition is reported as 3.46% (inactive).
In the case of `Cc1ccc(C(=O)Oc2ccc(/C=C3\C(=N)N4N=C(N5CCOCC5)SC4=NC3=O)cc2)cc1`, the inhibition is reported as 9.04% (inactive).
In the case of `N=C1/C(=C\c2ccc(OC(=O)c3ccccc3Cl)cc2)C(=O)N=C2SC(N3CCOCC3)=NN12`, the inhibition is reported as 34.8% (inactive).
In the case of `COCCN(CCOC)S(=O)(=O)c1ccc(C(=O)NCCCN2CCOCC2)cc1`, the inhibition is reported as -2.15% (inactive).
For `O=C(c1ccco1)N1CCN(C(=S)Nc2ccccc2Cl)CC1`, the inhibition was 1.93% (inactive).
For `Cc1cc2n(n1)C(c1ccsc1)Nc1ccccc1-2` (stereo not given), the inhibition was -9.35% (inactive).
In the case of `C/C(=C\COc1cc(=O)[nH]c2ccccc12)CCC(O)C(C)(C)O` (stereo not given), the inhibition is reported as -11.2% (inactive).
In the case of `Cc1nc2ccccc2n1CC(=O)NC(C)C1CC2CCC1C2` (stereo not given), the inhibition is reported as -6.66% (inactive).
In the case of `C=CCn1c(SCc2ccc(F)cc2)nc2c1c(=O)[nH]c(=O)n2C`, the inhibition is reported as -3.48% (inactive).
`Cc1nn(CC(=O)Nc2cccnc2)c(C)c1[N+](=O)[O-]` was tested, and the inhibition was -9.49% (inactive).
For `C/C(=N/NC(=O)Cc1ccccc1)c1ccc(C)s1`, the inhibition was 5.19% (inactive).
With `O=C1ON=C(c2ccccc2)/C1=C/c1ccc(O)cc1` the inhibition was 42% (inactive) and the inhibition [1] was 20.8%.
In the case of `Cc1ccc(C2=NOC(=O)/C2=C\c2ccccc2)cc1`, the inhibition is reported as 27.9% (inactive).
For `O=C1ON=C(c2ccccc2)/C1=C/c1ccc(O)c(O)c1`, the inhibition was 28.7% (inactive).
With `O=C1ON=C(c2ccccc2)/C1=C/c1ccccc1` the inhibition was 27% (inactive) and the inhibition [1] was 8.25%.
`O=c1[nH]c2cc(Cl)cc(Cl)c2[nH]c1=O` was tested, and the inhibition was -3.92% (inactive).
`CSc1nc(N(C)C)nc(N(C#N)CCOC(C)=O)n1` was tested, and the inhibition was 0.74% (inactive).
With `COc1ccc(NS(=O)(=O)c2cc(NC(=O)[C@@H](NC(=O)c3ccccc3)C(C)C)ccc2C)cc1` the inhibition was -3.89% (inactive).
With `COc1cc(CC(=O)O)ccc1OCc1ccccc1` the inhibition was -5.48% (inactive).
`Cc1[nH]c2ccccc2c1SCC(=O)O` was tested, and the inhibition was -8.76% (inactive).
`O=C(O)CCc1c(C(=O)O)[nH]c2ccccc12` was tested, and the inhibition was -0.56% (inactive).
With `CC(=O)Nc1c(C(=O)O)[nH]c2ccccc12` the inhibition was -4.8% (inactive).
For `O=C(O)c1[nH]c2ccccc2c1-c1ccccc1`, the inhibition was -4.76% (inactive).
With `C=CCOc1ccc(C(c2c(C)n(C)n(-c3ccccc3)c2=O)c2c(C)n(C)n(-c3ccccc3)c2=O)cc1` the inhibition was -3.27% (inactive).
For `COc1cc(C(NC(C)=O)NC(C)=O)ccc1OCc1ccccc1`, the inhibition was -12.5% (inactive).
`COc1ccc(CN=Cc2c(C(=O)O)[nH]c3ccccc23)cc1` was tested, and the inhibition was -3.12% (inactive).
`COc1ccc2sc(N(CCCN(C)C)C(=O)c3ccc(C(=O)c4ccccc4)cc3)nc2c1` was tested, and the inhibition was 0% (inactive).
With `CN(Cc1ccccc1F)C(=O)C1CCCN(C(=O)c2ccc(Cl)cc2)C1` (stereo not given) the inhibition was 3.62% (inactive).
`COc1ccc(NS(=O)(=O)c2ccc3c(c2)N(C(C)=O)CCS3)cc1` was tested, and the inhibition was -7.87% (inactive).
With `CCOc1nc(C)ccc1-c1noc(C)n1` the inhibition was 0% (inactive).
With `COCc1c(Br)c(C)nc(OCC(=O)O)c1C#N` the inhibition was 0.8% (inactive).
With `CCCCN(C(=O)CCC(=O)Nc1cc(C)on1)C(C(=O)NC1CCCC1)c1ccc(F)cc1` (stereo not given) the inhibition was -14.2% (inactive).
`N#Cc1cc2c(nc1SCc1cccc(Cl)c1)CCCCC2` was tested, and the inhibition was 4.4% (inactive).
`Cc1ccc(C(=O)OCC(=O)N2CCC(C)CC2)cc1S(=O)(=O)N1CCCCC1` was tested, and the inhibition was -4.55% (inactive).
With `CCCCSC1=N/C(=C/c2ccsc2)C(=O)N1c1ccccc1` the inhibition was -1.97% (inactive).
In the case of `Fc1cccc(COc2ccccc2C(=S)N2CCCC2)c1`, the inhibition is reported as -5.22% (inactive).
`Cc1[nH]c2ccccc2c1C(C[N+](=O)[O-])c1cccc(O)c1` (stereo not given) was tested, and the inhibition was -3.77% (inactive).
In the case of `CCS(=O)(=O)Nc1c(C(=O)O)[nH]c2ccccc12`, the inhibition is reported as -0.33% (inactive).
For `C#CCOCCOCCOCCNc1nc(N2CCN(C(=O)[C@H](CO)n3cc([C@@H](N)C(C)C)nn3)CC2)nc(N2CCN(C(=O)[C@H](CCCCN)n3cc([C@@H](N)[C@H](C)CC)nn3)CC2)n1`, the inhibition was 0% (inactive).
In the case of `Cc1ccsc1/C=N/NC(=O)c1ccncc1`, the inhibition is reported as -0.74% (inactive).
In the case of `Cc1ccc(/C=N/NC(=O)c2ccncc2)cc1`, the inhibition is reported as -7.15% (inactive).
For `Cn1c(=O)c(/C(N)=N/OC(=O)c2ccccc2)cn(-c2ccccc2)c1=O`, the inhibition was 0% (inactive).
For `Cc1nc2nc(C)c(NS(=O)(=O)c3ccc(C4CCCCC4)cc3)c(=O)n2[nH]1`, the inhibition was -5.01% (inactive).
For `CCc1nc2nc(C)c(NS(=O)(=O)c3ccc(C4CCCCC4)cc3)c(=O)n2[nH]1`, the inhibition was 7.51% (inactive).
With `Cc1cc(Br)ccc1NC(=O)c1ccc(-n2cncn2)c([N+](=O)[O-])c1` the inhibition was 5.79% (inactive).
With `O=C(CCCCCNc1nc(=S)[nH]c2ccccc12)NCCC1=CCCCC1` the inhibition was -4.45% (inactive).
`CCCCn1c(N)c(N(CC(C)C)C(=O)C2CCCO2)c(=O)[nH]c1=O` (stereo not given) was tested, and the inhibition was -0.74% (inactive).
With `COc1cc2c(cc1OC)C1c3ccc(OC)c(OC)c3OCC1(O)C2` (stereo not given) the inhibition was 3.23% (inactive).
In the case of `CCOc1ccc(NC(=O)CN(C)C(=O)c2ccncc2)cc1OCC`, the inhibition is reported as 4.54% (inactive).
`O=C(CCOc1ccccc1)N1CCCC(Nc2ccccc2)C1` (stereo not given) was tested, and the inhibition was -3.45% (inactive).
With `COc1cccc(CNC(=O)[C@H](C)NC(=O)C2CCN(S(=O)(=O)c3ccccc3)CC2)c1` the inhibition was -6.35% (inactive).
For `CC12CCC(=O)N1C(C(=O)Nc1nccs1)CS2` (stereo not given), the inhibition was -5.93% (inactive).
With `Cc1nc(SCC(=O)O)c2oc3ccccc3c2n1` the inhibition was -1.65% (inactive).
`O=C(O)CSc1nc(-c2ccccc2)nc2c1oc1ccccc12` was tested, and the inhibition was 5.73% (inactive).

— PubChem BioAssay AID588689 (Southern Research Specialized Biocontainment Screening …, 2011)
